Data: PubChem BioAssay (NCI)
Values joined by “and” are separate entries in the source; they are usually repeats but may differ in a detail not shown here. Identical values can stand only once. About 83,000 compounds went through this panel and 20% of them were active in at least one assay; those are over-represented in the sample as a whole.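 Single-concentration screen, 48 h exposure, 96-well plates. Endpoint: percent growth. Below 10 = active.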 Active and inactive are the calls of the source.

System: MDA-MB-468 breast
Assay: NCI-60 one-dose screen, 48 h (100 = growth as untreated, 0 = no growth, -100 = all killed)
Conditions: 10 µM unless noted
Method: Growth inhibition of the MDA-MB-468 human Breast tumor cell line is measured as a screen for anti-cancer activity. Cells are grown in 96 well plates and exposed to the test compound for 48 hours. Compounds are tested at a single concentration, which is 10^-5 M for most compounds. The reported endpoint is percent growth (GI% or GIPRCNT), where numbers from 0 - 100% represent growth inhibition, and numbers from -100% - 0 represent cell death. For example, a value of 40 represents 60% growth inhibition. A value of 0 means no net growth occurred over the course of the experiment. A value of -40 indicates 40% of cells at the beginning of the experiment died by the end of the experiment. A value of -100 means all cells are dead at the end of the experiment.
NCI-60 Human Tumor Cell Lines Screen was performed using the standard one-dose NCI protocol, which is described in more detail at https://dtp.cancer.gov/discovery_development/nci-60/default.htm.
Compounds with GIPRCNT values below 10 were considered active. Activity score was based on GIPRCNT using the following formula: […]
Score is 0 for GIPRCNT values of 100 or above, 50 for GIPRCNT values of 0, and 100 for GIPRCNT values of -100.

Row | Compound | growth
1 | C=CCOC(=O)C(Br)CC (stereo not given) | 98% (inactive)
2 | CCC1CN1CCCCN1CC1CC (stereo not given) | 101% (inactive)
3 | CCCCNC(c1ccc(Cl)cc1)C(O)c1ccc(Cl)cc1 (stereo not given) | -14.6% (active)
4 | [Cl][Hg][n]1c(-c2ccco2)nc2ccccc21 | 94.4% (inactive)
5 | CC[C@]12C=CCN3CC[C@@]4(c5ccc(OC)cc5N(C)[C@H]4[C@@](O)(C(=O)OC)[C@@H]1OC(=O)CCC[P+](c1ccc(C)cc1)(c1ccc(C)cc1)c1ccc(C)cc1)[C@@H]32 | -92.1% (active)
6 | COC(=O)[C@@H](C)C[C@H](Cc1ccccc1)NC(=O)c1csc(CC[C@H](C(C)C)N(C)C(=O)[C@@H](NC(=O)[C@H]2CCCCN2C)C(C)C)n1 | 8.45% (active)
7 | C[C@@]12CC=C3c4nc(Nc5cccc(O)c5)sc4CC[C@]3(C)[C@H]1CC[C@]1(C)C(=O)CC[C@@H]21 | 32.2% (inactive)
8 | CC(/C=N/N=C(N)N)=N\N=C(N)N | 88.7% (inactive)
9 | O=[N+]([O-])c1ccc(CI)cc1 | 75.6% (inactive)
10 | CCOP(=O)(NC)OCC | 94.2% (inactive)
11 | CCCCN1CCCC[C@@H]1C(=O)N[C@H](C(=O)N(C)[C@H](C[C@@H](OC(C)=O)c1nc(C(=O)NC2CCC(C(=O)OC)CC2)cs1)C(C)C)C(C)C (stereo not given in full) | 17.4% (inactive)
12 | C=CC[Se]C(=O)c1cncc(C(=O)[Se]CC=C)c1 | -85.2% (active)
13 | CC[C@H](C)[C@H](NC(=O)CN(C)C)C(=O)N(C)[C@H](C[C@@H](OC(C)=O)c1nc(C(=O)NC23CC(C(=O)OC)(C2)C3)cs1)C(C)C | -14.9% (active)
14 | Nc1cc2nc3ccccc3nc2cc1N | -11.9% (active)
15 | [Cl][Sn]([c]1ccccc1)([c]1ccccc1)[c]1ccccc1 | -75% (active)
16 | Cc1ccc(N2CCN(CCC#N)CC2)cc1 | 105% (inactive)
17 | CC1=C(CCCOC(=O)CN)C2=C(C)C3(CC3)[C@@](C)(O)C(=O)C2=C1 | 20.2% (inactive)
18 | C(=NC1CCCCC1)=NC1CCCCC1 | 103% (inactive) and -21.2% (active)
19 | O=[N+]([O-])c1ccc2cnn(CSP(=S)(c3ccccc3)c3ccccc3)c2c1 | 43.1% (inactive)
20 | CC(=O)Nc1ccc(Cc2ccc(NC(C)=O)cc2)cc1 | 95.6% (inactive)

Row | Compound | growth
21 | C[n+]1c(/C=C/c2ccc(N(CCCl)CCCl)cc2)sc2ccccc21 | -0.963% (active)
22 | CC(C)(NC(=O)c1nn(CCCCCF)c2ccccc12)c1ccccc1 | 93.9% (inactive)
23 | O=C1C(=Cc2cn(Cc3ccccc3)c3ccccc23)C(=O)N(Cc2ccccc2)C(=O)N1Cc1ccccc1 | -71.8% (active)
24 | COc1cc2c(c(OC)c1OC)-c1ccc(O)cc1[C@@H](NC(C)=O)CC2 | -20.9% (active) and -7.5% (active)
25 | O=C(/C=C/c1ccccc1)c1nc2ccccc2n1Cc1ccc(Br)cc1 | -93.1% (active)
26 | c1cc2c(c3c1CCNC3)OCO2 | 87.4% (inactive)
27 | COC(=O)[C@@H](C)C[C@H](Cc1ccccc1)NC(=O)c1nc([C@@H](C[C@H](C(C)C)N(C)C(=O)[C@@H](NC(=O)[C@H]2CCCCN2C)C(C)C)OC(C)=O)sc1C(C)C | 20.7% (inactive)
28 | CC(C)OC(=O)[C@H](C)NP(=O)(Oc1ccccc1)C1CCCN(O)C1=O (stereo not given in full) | 96.9% (inactive)
29 | C=CC(O)CN1CC1CC (stereo not given) | 105% (inactive)
30 | COc1cc2c(c(OC)c1OC)-c1ccc(O)c(=O)cc1[C@@H](NC(C)=O)CC2 | 62.8% (inactive)
31 | CC(=O)O[C@H]1CC[C@H]2[C@@H]3CC[C@H]4CC=C(C)C[C@]4(C)[C@H]3CC[C@]12C | 105% (inactive)
32 | COC(=O)C1=CO[C@@H](C)[C@@H]2CN3CCc4c([nH]c5cc(OC)ccc45)[C@@H]3C[C@H]12 | 107% (inactive)
33 | CC(=O)OCc1cc[c]([Hg][Cl])o1 | 21% (inactive)
34 | COc1cccc2c1c(C(=O)C(=O)Nc1ccn[nH]1)cn2Cc1ccc(F)cc1 | 43.3% (inactive)
35 | CC[C@@]12CC(C(=O)OC)=C3Nc4cc5c(cc4[C@@]34CCN(C[C@H]3O[C@H]31)[C@@H]24)[C@@H]1[C@H](O5)[C@@H](O)[C@@]2(CC)CC(C(=O)OC)=C3Nc4cc(OC)ccc4[C@@]34CCN1[C@@H]24 | -56.3% (active)
36 | N#CC(C#N)=Cc1ccc2ccccc2c1 | 105% (inactive)
37 | CC[PH+](CC)CC.O=COC1OC([S-])C(OC=O)C(OC=O)C1OC=O.[Au+] (stereo not given) | -78.8% (active)
38 | COC(=O)[C@]12CCC(C)(C)C[C@H]1[C@H]1C(=O)C[C@@H]3[C@@]4(C)C[C@@]5(CC(C)(C)[C@@H]4CC[C@@]3(C)[C@]1(C)CC2)OO[C@@](C)(C(F)(F)F)O5 | 84.5% (inactive)
39 | CC1=C(O)[C@@](C)(CCCCC[C@H](C)CCCCc2ccc(O)cc2)OOC1=O | 113% (inactive)
40 | CC1=C(C)C(=O)O[C@@H]([C@](C)(O)[C@]2(O)CC[C@@]3(O)[C@@H]4C[C@H]5O[C@]56CC=CC(=O)[C@]6(C)[C@H]4CC[C@]23C)C1 | -26.3% (active)
